Compounds with a hit are over-represented: about 3.9% of the library has one in this group of screens.
CCHF vOTU inh = blocks the CCHF virus ovarian tumor domain protease. inhibition, % at 11.5 µM. 370,000 tested, 0.55% active. CCHFV vOTU protease, Pep-AMC fluorescence; in the data active means inhibition above about 30%; further: 0% = vehicle wells with enzyme and 100% = no enzyme wells
3CLpro inhibitor = SARS-CoV 3CLpro protease inhibition | inhibition, % at 6 µM | recombinant SARS-CoV 3CLpro, quenched FRET peptide cleavage | 290,000 tested, 0.14% active; in the data active means inhibition above about 12%
BoNT-A LC inh2 = blocks Botulinum neurotoxin A light chain protease; multiplex microsphere protease substrate cleavage, flow cytometry; inhibition, % at 10 µM; 360,000 tested, 0.17% active; further: plate controls were buffer without enzyme for full effect and enzyme alone for no effect
BoNT-F LC inh = BoNT F light chain protease inhibition; Multiplex microsphere protease cleavage assay, flow cytometry; inhibition, % at 10 µM; 360,000 tested, 0.22% active; AID 588497; in the data active means inhibition above about 35%, passing the limit was not always enough; further: plate controls were buffer without enzyme for full effect and enzyme alone for no effect
Anthrax LF inh2 = blocks Bacillus anthracis lethal factor protease; P15917; AID 588501; multiplex microsphere protease cleavage assay, LF; inhibition, % at 10 µM; 360,000 tested, 0.12% active; further: plate controls were buffer without enzyme for full effect and enzyme alone for no effect
Target sequence (P15917 whole entry, looked up): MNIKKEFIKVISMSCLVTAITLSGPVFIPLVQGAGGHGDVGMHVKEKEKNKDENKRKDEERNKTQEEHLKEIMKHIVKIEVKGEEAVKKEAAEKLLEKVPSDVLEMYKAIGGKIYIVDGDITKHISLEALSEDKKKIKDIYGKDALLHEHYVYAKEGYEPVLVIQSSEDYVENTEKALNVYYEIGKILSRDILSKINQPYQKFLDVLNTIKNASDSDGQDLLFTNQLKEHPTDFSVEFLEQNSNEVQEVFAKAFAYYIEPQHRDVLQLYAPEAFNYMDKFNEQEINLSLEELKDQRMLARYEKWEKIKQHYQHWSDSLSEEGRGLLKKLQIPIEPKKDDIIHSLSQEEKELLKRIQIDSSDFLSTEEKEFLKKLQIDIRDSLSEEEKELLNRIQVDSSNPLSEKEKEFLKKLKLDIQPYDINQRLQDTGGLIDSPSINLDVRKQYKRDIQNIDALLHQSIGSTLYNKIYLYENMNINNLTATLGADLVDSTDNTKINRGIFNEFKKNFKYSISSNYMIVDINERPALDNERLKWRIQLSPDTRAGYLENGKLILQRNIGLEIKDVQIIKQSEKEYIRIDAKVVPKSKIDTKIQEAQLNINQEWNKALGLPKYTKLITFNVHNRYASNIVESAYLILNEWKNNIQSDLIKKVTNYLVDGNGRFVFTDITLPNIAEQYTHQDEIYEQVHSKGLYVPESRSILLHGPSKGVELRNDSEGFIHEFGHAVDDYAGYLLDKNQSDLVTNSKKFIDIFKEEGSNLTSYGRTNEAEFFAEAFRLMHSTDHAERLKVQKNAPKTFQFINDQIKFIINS
Bead autofluor = flagged as autofluorescent in microsphere protease counterscreen; AID 624483; compound autofluorescence counterscreen, microsphere flow cytometry; hits give high values; 360,000 tested, 3.1% active; fluorescence intensity (no concentration beside the values); in the data active means fluorescence intensity above about 16000
Active calls of the source: *; ? = inconclusive; nt = no result given. Unless noted, no stated cut-off is given here; in the data, active means inhibition above about 30%; inconclusive means no clear call, values can overlap the other calls; inactive means below that.

SMILES	CCHF vOTU inh	3CLpro inhibitor	BoNT-A LC inh2	BoNT-F LC inh	Anthrax LF inh2	Bead autofluor
CCN1C/C(=C/c2ccc(N3CCOCC3)cc2)C(=O)/C(=C/c2ccc(N3CCOCC3)cc2)C1	-3	-2	37*	-8	22	4303
O=C(CCS(=O)(=O)c1ccc(Br)s1)NC1CCCC1	-10	-2	0	0	2	9491
CC(C#N)On1c(SC(C)C#N)nc2ccccc2c1=O (centres undefined)	4	9	-4	-6	-4	25088*
C=CCn1c(N)c(C(=O)NCc2ccco2)sc1=S	2	1	-2	-3	-6	21000*
COc1cc2c(cc1OC)[C@@H](NC(=O)C(C)C)[C@H](OCc1ccccc1)C2	-2	nt	-1	-4	3	4187
CCOC(=O)C1CCCn2c1nc1sc3c(c1c2=O)CCCC3 (centres undefined)	-3	-5	-1	0	-2	23606*
CC(=O)OCc1c(C(F)(F)F)nn(C)c1Sc1ccccc1	5	-4	1	1	-2	19824*
COCCCNC(=O)C(=O)NC1CCCCC1C (centres undefined)	11	-2	-2	-5	-5	4795
CC(=O)Nc1cc2c(cc1C(=O)C(C)C)OCCO2	5	5	-1	5	-3	3774
Nn1c(SCc2cccc(C(F)(F)F)c2)nnc1-c1ccco1	24	-2	?	-2	1	6915
O=C(NCc1ccccc1)OC1CC2CC1[C@H]1CCCCN1C2=O (some centres undefined)	10	nt	0	1	-2	4169
CC(C)(C)OC(=O)NC(CCCCNC=O)C(=O)O (centres undefined)	18	-11	0	2	-2	23419*
Cc1ccc(S(=O)(=O)ON2C(=O)c3ccccc3C2=O)c(C)c1	-37	3	0	12	-3	9145
Nn1c(SCC(=O)NC2CCCCCC2)nnc1-c1ccco1	2	nt	0	6	-4	3790
Fc1ccccc1N1CCN(Cc2ccc3c(c2)OCO3)CC1	16	-2	4	3	0	21279*
Cc1c([N+](=O)[O-])c(C(=O)N2CCCC2)nn1C	5	4	1	-1	-12	22515*
N#C/C(C(=O)N1CCOCC1)=C1\Nc2ccccc2S1	17	1	0	1	-1	20837*
O=C(CCN1C(=O)COc2ccccc21)NCCCN1CCCC1	0	1	2	3	2	4259
CCSc1ncnc2sc3c(c12)CCC3	-7	1	1	1	-1	20242*
Cc1ccc(S(=O)(=O)NC(CC(=O)NCC2CCCO2)c2ccccc2)cc1 (centres undefined)	5	4	0	-4	0	3992
Brc1cnc(N2CCCC2)nc1N1CCOCC1	-7	0	?	0	0	21599*
Cc1nn(CC(=O)Nc2ccccc2)c(=O)c2ccccc12	-1	2	nt	nt	nt	nt
COc1ccccc1CNC(=O)c1ccc(S(=O)(=O)N2CCCC2)cc1	-1	-4	-1	-2	-1	24898*
C#CCNC(=O)C[C@H]1C[C@@]2(C(=O)OC)C(=C[C@H](COCc3ccccc3)O[C@@H]2C)N(Cc2cccc3ccccc23)C1=O	4	nt	nt	nt	nt	nt
Cc1nnc(NC(=O)CSc2nnc(-c3ccccc3)n2C)s1	4	1	1	-4	1	2409
SMILES	CCHF vOTU inh	3CLpro inhibitor	BoNT-A LC inh2	BoNT-F LC inh	Anthrax LF inh2	Bead autofluor
CC(C)(C)N(NC(=O)NCCCl)C(=O)c1ccccc1Cl	2	nt	nt	nt	nt	nt
CCOC(=O)c1ccc2c(c1)N(CC(=O)N1CCCCC1)C(=O)C(C)(C)O2	3	3	0	2	3	4771
CCOC(=O)c1sc(=S)n(-c2ccccc2)c1SC	11	-6	-6	-10	-1	21506*
Cc1cc(OC(C)C(=O)NCCN2CCOCC2)c2c(C)cc(=O)oc2c1 (centres undefined)	1	-2	0	0	-2	6163
CC(=O)Nc1ccc(S(=O)(=O)N2CCCN(S(=O)(=O)c3ccc(NC(C)=O)cc3)CC2)cc1	-4	-1	1	10	6	9007
CC(=O)Nc1ccc(S(=O)(=O)N2CCN(CCCOc3ccccc3Cl)CC2)cc1	0	-2	0	-4	-2	5838
COC(=O)C1=C(C)N(C)C(=O)NC1c1cc(Cl)c(O)c(OC)c1 (centres undefined)	-13	-2	0	0	-4	5831
